# Assay outcomes from PubChem BioAssay.
# This is a sample that favours compounds with a hit; in the whole collection about 7.3% have one here.
# uPA generation – qHTS for Inhibitors of Cell Surface uPA Generation; cell surface uPA generation assay, qHTS; AID 540303, 2011; Potency, µM (highest dose often 38.3 µM), usual class: inhibitors; actives 0.31% (n = 330,000); active = well fitted inhibition curve with a large enough effect; inconclusive = small, poorly fitted or top-dose-only effect; inactive = no such curve, though single readings can be large or run the other way; tested in mouse RAW 264.7 cells; note: nearly all actives have a fitted effect of over 55% in size
# NPC1 prom act – qHTS Assay for NPC1 Promoter Activators | Huh7 NPC1 promoter luciferase reporter, 24 h | Potency, µM (titrated, usually from 9.22 µM), actives largely listed as activators | actives 2.4% (n = 320,000) | AID 485313, 2010; note: nearly all actives have a fitted effect of over 60% in size
#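 Luminescence read-out of NPC1 promoter-driven luciferase in stably transfected Huh7 cells; compounds delivered in DMSO and left 24 h at 37C, 5% CO2, qHTS titration format.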
# SMN2 splice up – qHTS Assay for Enhancers of SMN2 Splice Variant Expression; HEK293 SMN2-luciferase splicing reporter, luminescence, 30-36 h; Potency, µM (series often up to 46.1 µM), hits mostly activators; actives 2.8% (n = 210,000); AID 1458, 2008; note: nearly all actives have a fitted effect of over 55% in size
#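 qHTS luciferase splicing reporter: luminescence rises when SMN2 exon 7 is included in transfected HEK293 cells. Compound exposure lasted 30-36 h at 37C, with 4.5 mM final sodium butyrate as control, followed by a ONE-Glo read.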
# Rab9 promoter act – qHTS Assay for Rab9 Promoter Activators | Potency, µM (titrated, usually from 9.22 µM), actives largely listed as activators | Huh7 Rab9 promoter-luciferase reporter, luminescence, 24 h | actives 2.8% (n = 320,000); note: nearly all actives have a fitted effect of over 60% in size
#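 Huh7 cells stably carrying a Rab9 promoter-luciferase reporter, 1500 cells per well in OP-MEM I with 10% FBS, treated with compound 24 hours at 37C. Luciferase activity read by luminescence after 10 minutes with Amplite reagent.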
# FLuc counter – qHTS profiling assay for firefly luciferase inhibitor/activator using purifed enzyme and Km concentrations of substrates (counterscreen for miR-21 project); purified FLuc, Km substrates, luminescence inhibition; Potency, µM (doses to about 57.5 µM), hits mostly inhibitors; actives 6.9% (n = 360,000); note: nearly all actives have a fitted effect of over 55% in size
# Target sequence (P08659 whole entry, looked up): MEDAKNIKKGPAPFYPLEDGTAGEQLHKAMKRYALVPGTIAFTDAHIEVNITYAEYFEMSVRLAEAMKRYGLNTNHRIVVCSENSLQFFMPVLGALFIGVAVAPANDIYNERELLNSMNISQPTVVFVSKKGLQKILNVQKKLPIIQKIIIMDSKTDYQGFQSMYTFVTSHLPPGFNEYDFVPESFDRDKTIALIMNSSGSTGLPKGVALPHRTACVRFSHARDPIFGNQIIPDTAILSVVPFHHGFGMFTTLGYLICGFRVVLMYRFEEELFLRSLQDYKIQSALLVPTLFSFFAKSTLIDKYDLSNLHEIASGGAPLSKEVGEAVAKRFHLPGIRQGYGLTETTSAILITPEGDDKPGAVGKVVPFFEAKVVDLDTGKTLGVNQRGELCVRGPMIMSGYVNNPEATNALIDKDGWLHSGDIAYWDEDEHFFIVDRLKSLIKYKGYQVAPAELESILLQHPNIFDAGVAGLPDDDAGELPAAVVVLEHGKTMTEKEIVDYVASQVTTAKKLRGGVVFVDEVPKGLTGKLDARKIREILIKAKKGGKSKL
#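 Purified P. pyralis luciferase (10nM final) with 10uM D-luciferin and 10uM ATP (Km levels) in 50mM Tris acetate pH 7.5, 10mM Mg acetate, 0.01% Tween-20, 0.05% BSA; qHTS 6-point titration, ~60 µM downward; luminescence read.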
# ELG1 genotox – qHTS screen for small molecules that induce genotoxicity in human embryonic kidney (HEK293T) cells expressing luciferase-tagged ELG1. HEK293T ELG1-luciferase reporter, luminescence, 16 h. Potency, µM (top dose mostly 46 µM), most hits filed as activators. actives 1.3% (n = 330,000). AID 504466, 2011; note: nearly all actives have a fitted effect of over 60% in size
#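 HEK293T cells expressing luciferase-tagged ELG1 were exposed to compound or DMSO vehicle for 16 hr at 37 °C and 5% CO2. Luciferase activity was then measured with ONE-Glo after 30 min at room temperature.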
# Numbers stand for hits; . = inactive; ? = inconclusive; / = not tested or not shown; [ ] = another dose, or the depositor's remark. Unless noted, calls come from the whole dose curve; as a rule, active = well fitted curve in the direction sought with a large enough effect; inconclusive = small, poorly fitted or top-dose-only effect, or another doubt; inactive = no such curve, though single readings can be large; an effect the other way counts as inactive or inconclusive.
SMILES,uPA generation,NPC1 prom act,SMN2 splice up,Rab9 promoter act,FLuc counter,ELG1 genotox
Nc1ccccc1-c1nc2ccccc2c(=O)o1,.,.,/,.,11µM,.
O=C(Cl)c1cccc([N+](=O)[O-])c1,/,/,.,/,/,/
C/C(=N\Nc1ccc(Cl)c(C(=O)O)c1)c1cccc2ccccc12,.,.,/,.,?,.
CCc1cccc(NC(=O)c2oc3ccc4c(c3c2C)C(=O)CC(C)(C)O4)c1,/,/,/,/,0.85µM,/
N/C(=N\OC(=O)CCC1CCCCC1)c1cccnc1,.,.,.,.,19µM,.
O=C(CSc1nnc(NC(=O)c2cccc(F)c2)s1)NC1CC1,.,.,/,.,15µM,.
Oc1ccc(-c2cnc3ccccc3n2)cc1,.,/,/,/,/,/
CC(C)(C)c1ccc(C(=O)NNC(=O)Cc2cccc3ccccc23)cc1,.,.,.,.,15µM,.
O=C(Nc1ncccc1O)c1ccc2c(c1)OCCO2,.,3.55µM,/,2.51µM,15.1µM,20.6µM
Cc1ccc(NC(=O)Nc2ccc3snnc3c2)cc1C,/,/,.,/,23.9µM,/
CCCc1ccc(Oc2cc(Cl)nc(N)n2)cc1,.,.,.[1.84 µM],?,.,.
NC(=O)c1ccccc1NC(=O)/C=C/c1cccc(Cl)c1,.,3.16µM,11.2µM,2.24µM,6.75µM,.
O=c1[nH]cnc2nc(-c3ccccc3)c(-c3ccccc3)nc12,.,.,.,.,.,.
Cc1ccc(NS(=O)(=O)c2c(C)nc3sc(C)c(C)n3c2=O)cc1F,/,/,/,/,.,/
COc1ccc(CCC(=O)NC2CC(=O)N(c3ccc(C)c(C)c3)C2)cc1 (configuration not stated),/,/,/,/,.,/
COC(=O)Cn1nnc(-c2cccc(OC)c2)n1,.,.,.,.,27µM,.
CCOc1ccc(-c2cccc(NC(=O)COc3ccccc3)c2)nn1,.,.,/,.,15.1µM,.
CC(=O)c1cccc(NC(=O)Nc2csc3c2CCCC3)c1,.,.,/,.,16.9µM,.
O=C(COc1ccc2c(c1)OCO2)Nc1ccccc1F,.,?,.,?,6µM,?
COc1cc2c(cc1OC)CN(c1ccc(F)cc1[N+](=O)[O-])CC2,.,.,/,?,12µM,.
CN1CCN(NC(=O)c2cc(-c3cccc(Cl)c3)nc3ccccc23)CC1,.,.,.,.,.,.
Cc1cc(C)nc(Nc2nc(=O)c3ccccc3s2)n1,.,?,?,?,17µM,18µM
O=C1/C(=C\c2ccco2)CCC/C1=C\c1ccco1,.,4µM,18µM,3.2µM,4.8µM,15µM
Cc1ccc(CSc2nnc(NC(=O)C3COc4ccccc4O3)s2)cc1 (configuration not stated),.,.,.,.,?,.
C=CCn1c(NCc2c[nH]c3ccccc23)nc2ccccc21,.,.,.,.,24µM,.
SMILES,uPA generation,NPC1 prom act,SMN2 splice up,Rab9 promoter act,FLuc counter,ELG1 genotox
Cc1ccccc1Nc1c(-c2ccc(N3CCOCC3)cc2)nc2ccc(Br)cn12,/,/,.,/,3.4µM,/
O=C(N/N=C/c1ccc(Br)s1)c1c[nH]c2ccccc12,.,3.5µM,8.9µM,2.8µM,21µM,.
O=C(N=Nc1c(O)[nH]c2ccccc12)c1ccco1,.,3.5µM,/,2µM,5.4µM,?
O=C1C(c2c(O)[nH]c3ccccc23)=Nc2ccccc21,.,.,.,?,.,/
O=C(Nc1ccccc1)Nc1ccc(Br)c(Cl)c1,.,?,?,.,6.7µM,.
Cc1ccc(NC(=O)Cn2c(=O)n(-c3ccc(C)cc3)c(=O)c3ccc(C(=O)NCc4ccccc4Cl)cc32)cc1,/,/,.,/,.,/
CC(C)(C)n1cnc2cc(NCc3cccs3)ccc21,.,?,8.91µM,?,12µM,.
COc1ccc(C(=O)NC(=S)NCc2ccc(-c3nc4ccccc4o3)cc2)cc1OC,/,.,.,.,.,?
COC(=O)c1ccc(OC(=O)c2ccccn2)cc1,.,.,.,.,11µM,.
COc1ccccc1C(=O)Nc1ccc2c3c(cccc13)CC2,.,?,/,?,5.4µM,.
Cc1noc(C)c1S(=O)(=O)Nc1ccc(C(=O)Nc2ccc(C(C)C)cc2)cc1,/,/,.,/,?,/
CC(=O)c1ccc(NC(=O)CN2C(=O)CCc3ccccc32)cc1,/,/,/,/,6µM,/
O=C(c1cn(-c2ccccc2)nc1-c1ccccc1)N1CCN(c2ccccn2)CC1,?,.,.,.,10.7µM,.
COc1cccc(C(=O)NCC(c2ccc3c(c2)OCO3)N2CCN(C)CC2)c1 (configuration not stated),/,/,/,/,.,/
O=C(O)c1cc(N/N=C/c2cccs2)ccc1Cl,/,?,11µM,?,9.5µM,?
C[C@@H]1[C@H](O)[C@@H](C)/C=C/C=C/C=C/C=C/C=C/C=C/C=C/[C@H](O[C@@H]2O[C@H](C)[C@@H](O)[C@H](N)[C@@H]2O)C[C@@H]2O[C@](O)(C[C@@H](O)C[C@@H](O)[C@H](O)CC[C@@H](O)C[C@@H](O)CC(=O)O[C@H]1C)C[C@H](O)[C@H]2C(=O)O,/,/,.,/,/,/
COCc1cc(=O)n2[nH]c(-c3ccc(C)cc3)cc2n1,?,.,.,.,12µM,15µM
Nc1ccc2nc(-c3ccccc3)c(-c3ccccc3)nc2c1,.,.,/,.,.,.
COc1ccc(NC(=O)Nc2ccccc2SC)cc1OC,.,.,/,?,19µM,.
O=c1oc(CCCO)cc2ccc(C#CC3(O)CCCCC3)cc12,.,.,/,.,?,.
COc1cc(Cl)ccc1OCc1cc(C(=O)N2CCCCCCC2)no1,.,.,/,.,?,.
COc1ccc(F)cc1S(=O)(=O)NCCc1sc2nc(-c3ccc(F)cc3)nn2c1C,/,/,/,/,.,/
Cc1cc(/C=N/NC(=O)c2ccsc2)c(C)n1-c1cnccn1,.,.,.,?,19µM,?
CCc1nonc1NC(=O)c1oc2ccc(Br)cc2c1C,.,.,.,.,.,.
CCOC(=O)N1CCC(NC(=O)c2ccc3c(c2)N(Cc2ccccc2C)C(=O)c2ccccc2S3=O)CC1 (configuration not stated),/,/,.,/,.,/
SMILES,uPA generation,NPC1 prom act,SMN2 splice up,Rab9 promoter act,FLuc counter,ELG1 genotox
CCOc1ccc(C(CC(=O)Nc2cc(C)c(Cl)cc2OC)N2Cc3ccccc3C2=O)cc1OC (configuration not stated),/,/,/,/,.,/
Cn1nc(-c2ccc(OCC(=O)Nc3ccc(Cl)cc3)cc2)c2ccccc2c1=O,/,/,.,/,.,/
COc1ccc(NC(=O)Nc2cc(C)ccc2OC)cc1,.,.,.,.,?,.
COCCNC(=O)CSc1nc2cc3c(cc2c(=O)n1Cc1ccc(C(=O)NCCc2ccc(OC)c(OC)c2)cc1)OCO3,/,/,/,/,.,/
COC(=O)Nc1nnc(/C=C/c2ccc(OC)cc2)s1,.,?,8.9µM,3.5µM,6µM,?
O=C(O)c1ccccc1NN=Cc1ccccc1,.,/,/,/,/,/
CCCCCCC#Cc1ccc2c(c1)COc1c3ccccc3nn1-2,.,0.79µM,/,0.89µM,?,.
CCOc1cc(CNC(=O)C2COc3ccccc3C2)cc(OCC)c1OCC (configuration not stated),/,/,/,/,.,/
